# Data reported in the supplement of paper PMC6555819.
# Legend:
# Assay in all cases: PBM binding z-score (relative to random genomic background probes); higher = stronger binding; sequences stand for … in GC…GCGATTGACAGCGTAGAATGAAGG
# [1] = test system: PPARg:RXRa DBDmut IVT, anti-RXR (DBD mutation: RXRa K156A/R161A, NR concentration 270 nM, RXRa partner concentration 90 nM)
# In short: (§1)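 Ligand-free nuclear receptor dimers were bound for 1 h to custom Agilent 4×180K protein-binding microarrays. Detection used antibodies against each partner (one per run). Binding z-scores rest on regression-normalized fluorescence, with random background probes as the reference.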
# [2] = test system: PPARg:RXRa IVT, anti-PPARg (NR concentration 270 nM, RXRa partner concentration 90 nM)
# In short: as §1
# [3] = test system: PPARg DBDmut:RXRa IVT, anti-PPARg (DBD mutation: PPARg1 K132A/R137A, NR concentration 270 nM, RXRa partner concentration 90 nM)
# In short: as §1
# [4] = test system: PPARg DBDmut IVT, anti-PPARg (DBD mutation: PPARg1 K132A/R137A, NR concentration 270 nM)
# In short: as §1
# [5] = test system: PPARg homodimer (NR concentration 180 nM)
# In short: as §1
# [6] = test system: PXR homodimer (NR concentration 270 nM)
# In short: as §1
# [7] = test system: RARa:RXR (NR concentration 270 nM, RXRa partner concentration 90 nM)
# In short: as §1
# [8] = test system: RARa homodimer (NR concentration 270 nM)
# In short: as §1
# [9] = test system: RARb:RXRa (NR concentration 270 nM, RXRa partner concentration 90 nM)
# In short: as §1
# [10] = test system: RARb homodimer (NR concentration 270 nM)
# In short: as §1
# [11] = test system: RARg:RXRa (NR concentration 270 nM, RXRa partner concentration 90 nM)
# In short: as §1
# [12] = test system: RARg homodimer (NR concentration 270 nM)
# In short: as §1
# [13] = test system: RXRa DBDmut IVT, anti-RXR (DBD mutation: RXRa K156A/R161A, NR concentration 90 nM)
# In short: as §1
# [14] = test system: RXRa homodimer (NR concentration 180 nM)
# In short: as §1
# [15] = test system: THRa:RXRa (NR concentration 90 nM, RXRa partner concentration 90 nM)
# In short: as §1
# [16] = test system: THRa homodimer (NR concentration 90 nM)
# In short: as §1
# [17] = test system: VDR homodimer (NR concentration 270 nM)
# In short: as §1
# [18] = test system: VDR:RXRa (NR concentration 270 nM, RXRa partner concentration 90 nM)
# In short: as §1
# [19] = test system: PXR:RXRa (NR concentration 270 nM, RXRa partner concentration 90 nM)
# In short: as §1
Sequence,PBM binding z-score [1],PBM binding z-score [2],PBM binding z-score [3],PBM binding z-score [4],PBM binding z-score [5],PBM binding z-score [6],PBM binding z-score [7],PBM binding z-score [8],PBM binding z-score [9],PBM binding z-score [10],PBM binding z-score [11],PBM binding z-score [12],PBM binding z-score [13],PBM binding z-score [14],PBM binding z-score [15],PBM binding z-score [16],PBM binding z-score [17],PBM binding z-score [18],PBM binding z-score [19]
CCTTACGGGTCAAGGTTATCGCACGGGTGGTACG,2.42,3.71,0.643,-0.085,2.19,0.106,4.53,0.512,4.2,3.58,5.02,5.11,1.31,5.6,3.15,1.02,1.69,–,–
AGTCAAAGTTCTTCTAGGTAACGTAAGATATGCT,0.515,1.89,0.999,1.12,0.188,0.42,0.106,0.636,0.948,0.172,0.404,0.586,1.41,-0.133,1.71,0.292,0.746,0.489,–
TCTCGGAGGACACGAAAGGGCAGAGCTCGACATC,1.43,0.279,-1.54,-1.04,-0.108,-0.585,0.468,-0.203,2.42,2.21,1.52,2.06,0.584,0.474,1.76,0.0765,-0.17,-0.0327,–
CCGTACGGGTCAAGGTTATAGCACGGGTGGTACG,0.0598,2.11,-0.559,-1.41,1.37,0.0308,4.49,-0.0555,4.09,3.24,4.93,4.6,0.337,5.61,3.09,0.588,1.37,3.43,–
TAGCCTAGGTCATTCAGGGGTCAGTATAGAAAGC,2.45,3.97,1.25,0.527,9.82,1.35,–,2.26,4.81,5.2,–,6.28,2.75,5.8,4.22,2.13,4.47,–,5.72
CATCCAAGGTCAAAGGTCAGTGAAGAGATGACGG,4.07,6.54,2.71,3.63,5.52,2.53,–,3.93,–,5.65,8.8,7.95,4.08,10.2,4.93,2.74,4.15,–,7.36
CAAACTAGGTCACCGGGAGGTCAAAGTCCGCATG,8.47,9.02,1.69,0.534,6.45,4.09,7.76,3.15,5.16,5.88,8.67,7.68,2.07,7.06,4.94,4.06,4.85,–,–
AATACAGGGTCATTAGGCCAGAGTAGGTACGAAT,3.37,4.54,1.38,0.677,2.55,0.493,4.48,1.06,4.04,2.95,4.94,4.39,3.84,5.53,3.28,1.07,3.17,4.61,–
CCTTACGGGCCACGAGGTTATAGCACGACGAGCG,0.97,1.16,-0.462,-1.1,0.126,-0.12,1.06,-0.0676,1.15,1.17,1.33,1.07,-0.516,1.28,1.25,0.458,0.543,0.504,–
ATCAAAAGGTCGAAGGTGAGTATACCCACCCGAA,0.661,2.86,1.48,0.784,2.7,-0.118,4.72,0.445,4.05,2.75,4.51,4.34,1.27,5.55,2.26,-0.268,0.86,–,–
ATATGTAGGTTACATCCGGGTCATTCTGGCTATG,7.39,7.49,2.61,2.66,1.91,0.712,3.04,0.96,2.21,2.67,3.21,1.93,1.51,3.1,3.63,2.37,2.5,–,–
ATATGTAGGTTACATCGGGGTCATTCAGGCTATG,7.87,7.63,3.44,3.24,3.92,10.3,7,1.93,3.25,4.16,5.65,3.14,2.56,6.42,4.32,3.16,6.17,–,–
CGTCCAAGGTCATAGGAGTTCAGTGAAGACAGAT,3.09,4,1.39,0.8,5.14,10.9,5.59,2.08,5.31,4.79,6.25,6.57,4.22,6.23,4.71,2.7,5.97,–,–
CGTCCGAGGTCAAAGGTCAGTGAAGAGATGACGG,4.36,6.35,2.87,3.81,5.95,3.02,8.81,4.96,5.93,5.1,8.9,8.05,4.57,10.3,4.89,2.7,4.73,–,–
ATATGTAGGTTACATCCGAGTCATTCAGGCTATG,6.76,7.07,4.51,3.39,0.982,0.05,0.757,0.574,0.973,0.405,0.915,1.04,0.858,1.04,0.785,0.511,0.236,–,–
ACTAGTAGGTCAGCTGAGGTCACACACAATTCGG,7.68,7.77,2.63,2.31,6.08,4.54,6.25,4.07,5.01,5.47,6.45,7.1,2.43,6.29,–,5.63,5.23,–,–
